NOD2 RIPK2 PPI: blocks binding of human NOD2 to RIPK2 | O43353 | CHO BLA complementation NOD2-RIPK2, CCF4 ratio | inhibition, % at 4.98 µM | actives 0.38% (n = 360,000) | AID 624267; in the data active means inhibition above about 21%;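 further: 0% = vehicle only and 100% = reference blocker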
Beta2AR agonist: human beta-2 adrenergic receptor agonism by FAP | Am2.2-beta2AR cells, FAP receptor internalization, flow cytometry | response, % (concentration not given with the values) | actives 0.43% (n = 340,000) | AID 504454;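 active means response above a set limit, near 3 SD of response in nonfluorescent compounds, cut at about 42% in these data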
ABHD5-PLIN5 inh: inhibitors of human ABHD5-perilipin-5 interaction | Q00G26+Q8WTS1 | Split G. princeps luciferase complementation, luminescence, 4 h | inhibition, % at 4 µM | actives 0.78% (n = 360,000);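 active means inhibition above the mean inhibition across every tested compound plus 3 SD, cut at about 22% in these data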;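 further: 0% = DMSO only wells and the 100% control is not disclosed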
NTR1 agonist: activates human neurotensin receptor 1; P30989; NTR1-U2OS beta-arrestin-GFP spot imaging, agonist mode; activation, % at 20 µM; actives 0.17% (n = 330,000); AID 493036;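 active means activation at or above 40% of the spot to cytoplasm intensity ratio, with at least 20 cells analyzed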;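 further: 0% = DMSO without peptide and 100% = 100 nM NTR1 peptide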
Target sequence (P30989 whole entry, looked up): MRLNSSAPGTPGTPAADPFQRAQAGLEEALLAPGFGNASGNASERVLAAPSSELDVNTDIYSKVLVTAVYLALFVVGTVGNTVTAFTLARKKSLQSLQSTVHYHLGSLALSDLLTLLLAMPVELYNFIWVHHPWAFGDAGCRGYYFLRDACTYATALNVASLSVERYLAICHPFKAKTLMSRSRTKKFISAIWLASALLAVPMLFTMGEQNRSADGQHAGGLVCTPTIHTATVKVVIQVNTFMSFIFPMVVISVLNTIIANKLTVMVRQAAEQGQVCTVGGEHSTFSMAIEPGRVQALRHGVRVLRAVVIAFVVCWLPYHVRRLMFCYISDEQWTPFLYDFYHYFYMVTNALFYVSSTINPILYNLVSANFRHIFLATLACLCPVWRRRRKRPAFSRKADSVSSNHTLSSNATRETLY
TLR4 MyD88 comp: blocks binding of human TLR4 to MyD88; inhibition, % at 8.4 µM; actives 0.18% (n = 200,000); O00206+Q99836; HeLa CL3-4 TLR4/MyD88 BLA complementation, FRET ratio; in the data active means inhibition above about 25%;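 further: 0% = vehicle and 100% = reference inhibitor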
TLR9-MyD88 block: inhibitors of human TLR9-MyD88 binding; inhibition, % at 4.98 µM; CHO BLA complementation TLR9-MyD88, CCF4 FRET ratio; actives 0.21% (n = 340,000); Q9NR96+Q99836;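 active means inhibition above the mean over all tested compounds plus 3 SD, cut at about 21% in these data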;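 further: 0% = DMSO only wells and 100% = clavulanate BLA inhibitor control wells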
ABHD5-PLIN5 conf: ABHD5-PLIN5 interaction inhibition, confirmed. shares compounds with ABHD5-PLIN5 inh. biochemical ABHD5-PLIN5 interaction, luminescence. inhibition, % at 4 µM. actives 67% (n = 2,200). AID 651612; in the data active means inhibition above about 23%;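 further: 0% = DMSO vehicle wells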
HNF4 split-luc: HNF4 split-luciferase signal hit, counter-screen; shares compounds with ABHD5-PLIN5 inh; HNF4 dimerization, luminescence, biochemical; inhibition, % at 4 µM; actives 77% (n = 2,200);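 active means mean inhibition across replicate wells exceeding the computed hit threshold, cut at about 13% in these data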;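 further: light from luciferase halves that rejoin when HNF4 fusion proteins dimerize; 0% = DMSO only wells and the 100% control is not given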
Numbers without * were called inactive. Most compounds without a hit are left out; they make up all but 1.5% or so of the library.

`CCc1cc2c(=O)n(Cc3ccco3)c(SCc3c(C)noc3C)nc2s1` gave NOD2 RIPK2 PPI -3, Beta2AR agonist 3, ABHD5-PLIN5 inh 26*, NTR1 agonist 6, TLR4 MyD88 comp 4, TLR9-MyD88 block 2, ABHD5-PLIN5 conf 30* and HNF4 split-luc 51*.
Screening CCNC(=O)C1CCCN(Cc2ccc3ccccc3c2Br)CC1 (centres undefined) returned NOD2 RIPK2 PPI 3 and ABHD5-PLIN5 inh -1.
`COc1cc(CNCCN2CCOCC2)ccc1OCc1ccc(Cl)cc1Cl` gave NOD2 RIPK2 PPI 6, Beta2AR agonist 27, ABHD5-PLIN5 inh 24*, NTR1 agonist 0, TLR4 MyD88 comp 7, TLR9-MyD88 block -6, ABHD5-PLIN5 conf 12 and HNF4 split-luc 13*.
`O=c1[nH]cnc2c1nnn2C1OC(CO)C(O)C1O` (centres undefined) gave NOD2 RIPK2 PPI -16 and ABHD5-PLIN5 inh 1.
Screening Cc1cc(NS(=O)(=O)c2ccc(NC(=O)/C=C/c3ccc(C)o3)cc2)nc(C)n1 returned NOD2 RIPK2 PPI -5, Beta2AR agonist 2, ABHD5-PLIN5 inh 29*, NTR1 agonist 3, TLR4 MyD88 comp -21, TLR9-MyD88 block 8, ABHD5-PLIN5 conf 51* and HNF4 split-luc 60*.
For Cc1ccc(N=C2NC(=O)/C(=C\c3ccco3)S2)cc1 the results were NOD2 RIPK2 PPI 0, Beta2AR agonist -9, ABHD5-PLIN5 inh 10, NTR1 agonist -2, TLR4 MyD88 comp 8 and TLR9-MyD88 block -8.
Screening COc1ccc(OC)c(NC(=O)COC(=O)Cc2ccc(Br)cc2)c1 returned NOD2 RIPK2 PPI 2, Beta2AR agonist -5, ABHD5-PLIN5 inh 1, NTR1 agonist 2, TLR4 MyD88 comp -9 and TLR9-MyD88 block -1.
For CCCCCCCCCCCCCCCC[n+]1ccc(/C=N/O)cc1 the results were NOD2 RIPK2 PPI 14, Beta2AR agonist 3, ABHD5-PLIN5 inh 31*, NTR1 agonist 21, TLR4 MyD88 comp 5, TLR9-MyD88 block 14, ABHD5-PLIN5 conf 11 and HNF4 split-luc 7.
`O=C1NC[C@H](CCCCN2C[C@H](Cc3ccc(O)cc3)N(CCc3ccc(O)cc3)C(=O)C2=O)N(CC2CCCCC2)C1=O` gave NOD2 RIPK2 PPI -4 and ABHD5-PLIN5 inh -5.
For Cc1ccc(-c2ccc(SCC(=O)Nc3cc(C)on3)nn2)cc1 the results were NOD2 RIPK2 PPI -9, Beta2AR agonist 6, ABHD5-PLIN5 inh 55*, NTR1 agonist 0, TLR4 MyD88 comp 5, TLR9-MyD88 block 2, ABHD5-PLIN5 conf 3 and HNF4 split-luc 1.
Screening O=C(CC1C(=O)NCCN1Cc1ccoc1)NCCc1ccc(Cl)cc1 (centres undefined) returned NOD2 RIPK2 PPI 1, Beta2AR agonist -8, ABHD5-PLIN5 inh 38*, NTR1 agonist 0, TLR4 MyD88 comp -3, TLR9-MyD88 block 5, ABHD5-PLIN5 conf 20 and HNF4 split-luc 16*.
`O=C(/C=C/c1ccccc1)/C=C/c1ccccc1` gave NOD2 RIPK2 PPI 13, Beta2AR agonist 16, ABHD5-PLIN5 inh 74*, NTR1 agonist 12, TLR4 MyD88 comp 7, TLR9-MyD88 block 2, ABHD5-PLIN5 conf 99* and HNF4 split-luc 92*.
Screening COc1ccc(C(NC(=O)c2ccco2)c2ccc(OC)c(OC)c2)cc1 (centres undefined) returned NOD2 RIPK2 PPI -4, Beta2AR agonist -5, ABHD5-PLIN5 inh 4, NTR1 agonist 1, TLR4 MyD88 comp -1 and TLR9-MyD88 block 2.
`CC1CCCN(S(=O)(=O)c2ccc(C(=O)Nc3nnc(C4CC4)o3)cc2)C1` (centres undefined) gave NOD2 RIPK2 PPI 2, Beta2AR agonist -2, ABHD5-PLIN5 inh -6, NTR1 agonist 1 and TLR9-MyD88 block 1.
For N#CCc1c(C#N)c(N)nc(N2CCN(C=O)CC2)c1C#N the results were NOD2 RIPK2 PPI -4, Beta2AR agonist -7, ABHD5-PLIN5 inh 23*, NTR1 agonist 0, TLR4 MyD88 comp 5, TLR9-MyD88 block -3, ABHD5-PLIN5 conf 1 and HNF4 split-luc 11.
Screening O=C(N/N=C/C=C/c1ccco1)c1cccc([N+](=O)[O-])c1 returned NOD2 RIPK2 PPI -7, Beta2AR agonist -6, ABHD5-PLIN5 inh 13, NTR1 agonist 0, TLR4 MyD88 comp 1 and TLR9-MyD88 block -5.
Cc1ccc(Nc2cc(C)nc(NCc3ccccc3)n2)cc1 was read as NOD2 RIPK2 PPI 2, Beta2AR agonist 39, ABHD5-PLIN5 inh 23*, NTR1 agonist 14, TLR4 MyD88 comp 8, TLR9-MyD88 block -6, ABHD5-PLIN5 conf 12 and HNF4 split-luc 15*.
`OCC1OC(c2ccc(O)cc2O)C(O)C1O` (centres undefined) gave NOD2 RIPK2 PPI -10 and ABHD5-PLIN5 inh 8.
Screening O=C(NCc1ccco1)c1cccc2c1C(=O)c1ccc(N3CCCC3)cc1S2(=O)=O returned NOD2 RIPK2 PPI -1, Beta2AR agonist 8, ABHD5-PLIN5 inh 26*, NTR1 agonist 0, TLR9-MyD88 block 1, ABHD5-PLIN5 conf 33* and HNF4 split-luc 73*.
`Cc1c(C)c2ccc(O)c(CN3CCN(C)CC3)c2oc1=O` gave NOD2 RIPK2 PPI -1, Beta2AR agonist -10, ABHD5-PLIN5 inh 1, NTR1 agonist 1 and TLR9-MyD88 block -4.
Screening Cc1cc(C)c2nc(NNC(=O)c3ccc(S(=O)(=O)N4CCCC(C)C4)cc3)sc2c1 (centres undefined) returned NOD2 RIPK2 PPI 1, Beta2AR agonist 12, ABHD5-PLIN5 inh 23*, NTR1 agonist 18, TLR4 MyD88 comp 9, TLR9-MyD88 block 2 and ABHD5-PLIN5 conf 59*.
Screening Cc1ccc(S(=O)(=O)/C(C#N)=C/c2c[nH]c3ccccc23)cc1 returned NOD2 RIPK2 PPI 13, Beta2AR agonist 9, ABHD5-PLIN5 inh 2, NTR1 agonist 19, TLR4 MyD88 comp -7 and TLR9-MyD88 block 3.
Screening O=[N+]([O-])c1cc(C(F)(F)F)cc([N+](=O)[O-])c1Sc1n[nH]c(C(F)(F)F)n1 returned NOD2 RIPK2 PPI -8, Beta2AR agonist -5, ABHD5-PLIN5 inh 45*, NTR1 agonist 0, TLR9-MyD88 block -6, ABHD5-PLIN5 conf 75* and HNF4 split-luc 56*.
`CCNC(=O)C1(C)CCN(C(=O)c2ccccc2OC)C1` (centres undefined) gave NOD2 RIPK2 PPI 4 and ABHD5-PLIN5 inh 2.
Screening COc1cc(NC(=O)c2cc(-c3ccccc3)nc3c2cnn3C(C)C)cc(OC)c1OC returned NOD2 RIPK2 PPI -5, Beta2AR agonist 14, ABHD5-PLIN5 inh 0, NTR1 agonist 12 and TLR9-MyD88 block 2.
Screening NC(=O)Cn1c(=O)n(Cc2ccco2)c(=O)c2c3c(sc21)CCCCC3 returned NOD2 RIPK2 PPI -5, Beta2AR agonist -7, ABHD5-PLIN5 inh 62*, NTR1 agonist -1, TLR4 MyD88 comp 11, TLR9-MyD88 block -4, ABHD5-PLIN5 conf 26* and HNF4 split-luc 41*.
